Experimental data as given in PubChem BioAssay (NCI).
Compounds without any hit were thinned out: in the full panel of roughly 83,000, 20% have a hit.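 Testing used 96-well plates and a 48-hour single-concentration exposure. Example: -40 means 40% of the starting cells died.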 The source made the active and inactive calls. Rule for the calls: active = growth percent below 10; inactive = the rest.

How the values were obtained:
Test in all cases: NCI-60 one-dose screen, 48 h (100 = growth as untreated, 0 = no growth, -100 = all killed)
Settings in all cases: 10 µM unless noted
NCI-H23 lung = test system: NCI-H23 lung
NCI-H226 lung = test system: NCI-H226 lung
NCI-H322M lung = test system: NCI-H322M lung
HOP-62 NSCLC = test system: HOP-62 NSCLC
NCI-H460 lung = test system: NCI-H460 lung
HOP-92 NSCLC = test system: HOP-92 NSCLC
NCI-H522 lung = test system: NCI-H522 lung
A549/ATCC NSCLC = test system: A549/ATCC NSCLC
786-0 renal = test system: 786-0 renal
COLO 205 colon = test system: COLO 205 colon
DU-145 prostate = test system: DU-145 prostate
K-562 leukemia = test system: K-562 leukemia
MALME-3M melanoma = test system: MALME-3M melanoma
MDA-MB-231 breast = test system: MDA-MB-231 breast
RXF 393 renal = test system: RXF 393 renal
SF-268 CNS = test system: SF-268 CNS
SF-295 CNS = test system: SF-295 CNS
SF-539 CNS = test system: SF-539 CNS
UACC-257 melanoma = test system: UACC-257 melanoma
M14 melanoma = test system: M14 melanoma

Measured: growth

COc1cc(/C=N/NC(=O)c2cnn3c2NC(c2ccccc2)C3)ccc1Oc1ccccc1 (stereo not given)
inactive: NCI-H23 lung 43.8% | NCI-H226 lung 54.1% | NCI-H322M lung 30.8% | HOP-62 NSCLC 22.3% | HOP-92 NSCLC 26.1% | NCI-H522 lung 13.8% | A549/ATCC NSCLC 25.5% | 786-0 renal 25.5% | COLO 205 colon 24.9% | DU-145 prostate 30.2% | K-562 leukemia 16.8% | MALME-3M melanoma 27.4% | MDA-MB-231 breast 44.3% | RXF 393 renal 29.3% | SF-268 CNS 45.2% | UACC-257 melanoma 41.6% | M14 melanoma 18.2%
active: NCI-H460 lung 7.15% | SF-295 CNS 0.968% | SF-539 CNS 9.71%

COC(=O)C1=C(C(=O)ON)C2C=CC1(C(Cc1ccccc1)Nc1ccccc1)O2 (stereo not given)
inactive: NCI-H23 lung 89.4% | NCI-H226 lung 107% | NCI-H322M lung 93.3% | HOP-62 NSCLC 105% | NCI-H460 lung 103% | HOP-92 NSCLC 46.5% | A549/ATCC NSCLC 96.1% | 786-0 renal 93% | DU-145 prostate 73.9% | MDA-MB-231 breast 103% | RXF 393 renal 92.1% | SF-268 CNS 95% | SF-295 CNS 103% | SF-539 CNS 90% | UACC-257 melanoma 87.8% | M14 melanoma 76.3%
active: NCI-H522 lung -77.4% | COLO 205 colon -72% | K-562 leukemia -1.55% | MALME-3M melanoma -74%

O=[N+]([O-])CC(c1ccccc1)c1c[nH]c2ccccc12 (stereo not given)
inactive: NCI-H23 lung 68.5% | NCI-H226 lung 63.6% | NCI-H322M lung 97.6% | HOP-62 NSCLC 56% | NCI-H460 lung 52.6% | HOP-92 NSCLC 75.7% | A549/ATCC NSCLC 42.4% | 786-0 renal 70% | COLO 205 colon 54.1% | DU-145 prostate 84.1% | K-562 leukemia 10% | MALME-3M melanoma 57.3% | MDA-MB-231 breast 46.1% | RXF 393 renal 64.3% | SF-268 CNS 65.1% | SF-295 CNS 44.1% | SF-539 CNS 50.2% | UACC-257 melanoma 55.8% | M14 melanoma 23.2%
active: NCI-H522 lung 5.68%

C#CCNC(=O)[C@H](Cc1ccccc1)NC(=O)[C@]12CC[C@@H](C(=C)C)[C@@H]1[C@H]1CC[C@@H]3[C@@]4(C)CCC(=O)C(C)(C)[C@@H]4CC[C@@]3(C)[C@]1(C)CC2
inactive: NCI-H23 lung 70.6% | NCI-H226 lung 68.7% | NCI-H322M lung 69.9% | HOP-62 NSCLC 77.1% | NCI-H460 lung 66.7% | HOP-92 NSCLC 66% | NCI-H522 lung 52.6% | A549/ATCC NSCLC 53.9% | 786-0 renal 76% | COLO 205 colon 78.7% | DU-145 prostate 91.6% | K-562 leukemia 31.8% | MALME-3M melanoma 88.8% | MDA-MB-231 breast 79.1% | RXF 393 renal 82.9% | SF-268 CNS 74.3% | SF-295 CNS 73.4% | SF-539 CNS 99.9% | UACC-257 melanoma 59.4% | M14 melanoma 81.7%

CCNC(=O)Oc1ccc(/C(=C(\C)c2ccccc2)c2ccc(OCCCN(C)C)cc2)cc1
inactive: NCI-H23 lung 75.8% | NCI-H226 lung 99.2% | NCI-H322M lung 80.7% | HOP-62 NSCLC 87.4% | NCI-H460 lung 87.1% | HOP-92 NSCLC 69.4% | NCI-H522 lung 86.4% | A549/ATCC NSCLC 78.9% | 786-0 renal 64.2% | COLO 205 colon 54.5% | DU-145 prostate 92.5% | K-562 leukemia 14.4% | MALME-3M melanoma 40.9% | MDA-MB-231 breast 76.6% | RXF 393 renal 76.1% | SF-268 CNS 72.1% | SF-295 CNS 52.4% | SF-539 CNS 65.8% | M14 melanoma 19.7%
active: UACC-257 melanoma 3.23%

CN(C)CC(O)c1ccc(/C=C/c2ccc(Cl)cc2)cc1 (stereo not given)
active: NCI-H322M lung -9.83% | HOP-62 NSCLC -50.2% | NCI-H460 lung -54.6% | NCI-H522 lung -84.4% | A549/ATCC NSCLC -92.3% | COLO 205 colon -46.4% | DU-145 prostate -88.8% | K-562 leukemia -47.6% | MDA-MB-231 breast -82.3% | RXF 393 renal 8.01% | SF-268 CNS -52.4% | SF-295 CNS -48.2% | SF-539 CNS -67.6% | UACC-257 melanoma -81.2% | M14 melanoma -34.8%
inactive: NCI-H23 lung 33.5% | NCI-H226 lung 73.4% | HOP-92 NSCLC 15.5% | 786-0 renal 13.8% | MALME-3M melanoma 21.9%

Cn1c2ccccc2c2c3c(c4c5ccccc5n(C)c4c21)C(=O)OC3
inactive: NCI-H23 lung 97.6% | NCI-H226 lung 80.9% | NCI-H322M lung 87.6% | HOP-62 NSCLC 90.8% | NCI-H460 lung 97.6% | HOP-92 NSCLC 95.6% | NCI-H522 lung 88.8% | A549/ATCC NSCLC 104% | 786-0 renal 102% | COLO 205 colon 107% | DU-145 prostate 104% | K-562 leukemia 94.2% | MALME-3M melanoma 109% | MDA-MB-231 breast 76.2% | RXF 393 renal 101% | SF-268 CNS 91.1% | SF-295 CNS 107% | SF-539 CNS 96.6% | UACC-257 melanoma 109% | M14 melanoma 103%

CCOC(=O)c1ccc2c(c1)ncn2-c1ccc(NC(=O)Nc2cccc(C)c2)cc1
inactive: NCI-H23 lung 78.5% | NCI-H226 lung 93.8% | NCI-H322M lung 87.9% | HOP-62 NSCLC 81.8% | NCI-H460 lung 102% | HOP-92 NSCLC 117% | NCI-H522 lung 61.3% | A549/ATCC NSCLC 103% | 786-0 renal 79.2% | COLO 205 colon 74.3% | DU-145 prostate 71.9% | K-562 leukemia 18% | MALME-3M melanoma 96.2% | MDA-MB-231 breast 52.5% | RXF 393 renal 84.5% | SF-268 CNS 95.4% | SF-295 CNS 57.6% | SF-539 CNS 49.2% | UACC-257 melanoma 94% | M14 melanoma 64.5%

O=C(/C=C/c1ccc[nH]1)c1ccc(-n2ccc(C(F)(F)F)n2)c(F)c1
inactive: NCI-H23 lung 88.7% | NCI-H226 lung 84% | NCI-H322M lung 85.1% | HOP-62 NSCLC 103% | NCI-H460 lung 100% | HOP-92 NSCLC 92.4% | NCI-H522 lung 69.5% | A549/ATCC NSCLC 87.4% | 786-0 renal 91.8% | COLO 205 colon 119% | DU-145 prostate 99.8% | K-562 leukemia 77.4% | MALME-3M melanoma 84.6% | MDA-MB-231 breast 87.1% | RXF 393 renal 91.1% | SF-268 CNS 93.6% | SF-295 CNS 90.2% | SF-539 CNS 69.7% | UACC-257 melanoma 99.7% | M14 melanoma 94.3%

CCCCOc1ccc(/C=N/Nc2cc(C)nc3ccc(Br)cc23)cc1
active: NCI-H460 lung -34.6% | 786-0 renal -83.7% | COLO 205 colon -58.5% | K-562 leukemia -2.5% | MALME-3M melanoma -66.9% | RXF 393 renal -72% | SF-295 CNS -80.3% | SF-539 CNS -79.3% | M14 melanoma 4.9%
inactive: NCI-H23 lung 74.9% | NCI-H226 lung 90.2% | NCI-H322M lung 76.9% | HOP-62 NSCLC 82.5% | HOP-92 NSCLC 68% | NCI-H522 lung 76.9% | A549/ATCC NSCLC 34.5% | DU-145 prostate 16.4% | MDA-MB-231 breast 48.5% | SF-268 CNS 88.3% | UACC-257 melanoma 96.3%

CCCCCCOc1ccc(/C=N/Nc2cc(C)nc3ccc(Cl)cc23)cc1
active: HOP-62 NSCLC -51.6% | NCI-H460 lung -80% | NCI-H522 lung -42.9% | A549/ATCC NSCLC -43.1% | 786-0 renal -82.2% | COLO 205 colon -48.4% | DU-145 prostate -49% | K-562 leukemia -20.4% | MALME-3M melanoma -48.7% | MDA-MB-231 breast -79.9% | RXF 393 renal -94.3% | SF-295 CNS -84.3% | SF-539 CNS -86.5% | M14 melanoma 2.01%
inactive: NCI-H23 lung 68.3% | NCI-H226 lung 87.8% | NCI-H322M lung 14.6% | HOP-92 NSCLC 69.5% | SF-268 CNS 69.9% | UACC-257 melanoma 116%

CCN(CC)CCCC(C)Nc1cc(O)cc2cccnc12 (stereo not given)
inactive: NCI-H23 lung 98.8% | NCI-H226 lung 112% | NCI-H322M lung 110% | HOP-62 NSCLC 104% | NCI-H460 lung 108% | HOP-92 NSCLC 89.4% | NCI-H522 lung 125% | A549/ATCC NSCLC 96.2% | 786-0 renal 118% | COLO 205 colon 74.5% | DU-145 prostate 113% | K-562 leukemia 87.4% | MALME-3M melanoma 128% | MDA-MB-231 breast 69.4% | RXF 393 renal 105% | SF-268 CNS 98.6% | SF-295 CNS 104% | SF-539 CNS 103% | UACC-257 melanoma 93.8% | M14 melanoma 113%

COc1cc(NC(C)CCCNC(=O)CCC(=O)NCCCNCCCCCCCCCCNCCCNC(=O)CCC(=O)NCCCC(C)Nc2cc(OC)cc3cccnc23)c2ncccc2c1 (stereo not given)
inactive: NCI-H23 lung 63.4% [8 µM] | NCI-H226 lung 58.6% [8 µM] | NCI-H322M lung 32.1% [8 µM] | HOP-62 NSCLC 101% [8 µM] | NCI-H460 lung 81% [8 µM] | HOP-92 NSCLC 59% [8 µM] | NCI-H522 lung 57.1% [8 µM] | A549/ATCC NSCLC 63.7% [8 µM] | 786-0 renal 92.5% [8 µM] | COLO 205 colon 26.7% [8 µM] | DU-145 prostate 71.8% [8 µM] | K-562 leukemia 51.2% [8 µM] | MALME-3M melanoma 38.9% [8 µM] | MDA-MB-231 breast 34.6% [8 µM] | RXF 393 renal 88.1% [8 µM] | SF-268 CNS 66% [8 µM] | SF-295 CNS 97% [8 µM] | SF-539 CNS 75.7% [8 µM] | UACC-257 melanoma 47.1% [8 µM] | M14 melanoma 87% [8 µM]

C=C1C(=O)O[C@H]2[C@H]1CC/C(COC(=O)NCC(C)c1ccc(CC(C)C)cc1)=C\CC[C@@]1(C)O[C@@H]21 (stereo not given in full)
inactive: NCI-H23 lung 30.7% | NCI-H226 lung 61.4% | NCI-H322M lung 87% | HOP-62 NSCLC 82.2% | NCI-H460 lung 19.7% | A549/ATCC NSCLC 73% | DU-145 prostate 16.4% | SF-295 CNS 83.4% | UACC-257 melanoma 56.1%
active: HOP-92 NSCLC -33.3% | NCI-H522 lung -64.1% | 786-0 renal -87.7% | COLO 205 colon -50.3% | K-562 leukemia -18.2% | MALME-3M melanoma -62.7% | MDA-MB-231 breast -62.8% | RXF 393 renal -73.7% | SF-268 CNS -17.1% | SF-539 CNS -77% | M14 melanoma -29.8%
